Laboratory results published in the supplement of paper PMC10849652.
The full data set covers some 7,900 targets. This sample favours those with a hit. About 0.6% of all pairs of compound and target were hits.

Compound: c1cn2cc(-c3ccc4cn[nH]c4c3)nc(Nc3ccc(N4CCOCC4)cc3)c2n1 [entospletinib]
Experiment: log2 fold change, soluble protein after heating vs DMSO (PISA); higher = thermal stabilisation; K562 cells, 10 uM, 30 min; active = over 0.2 and 3.5 SD of the protein, either way, in both replicates (recomputed)
Outline: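 Values are thermal stability changes relative to control samples and are taken from duplicates. They are stated as log2 fold changes. Before quantification by TMTpro 16plex LC-MS/MS with equalised channel sums, K562 cells at 2×10^6 cells/mL were treated with 10 μM compound for 30 min, heated in aliquots for 3 min across 48°C-58°C, pooled, extracted in PBS with 0.5% NP-40 at 4°C, and centrifuged at 21,000xg for 90 min to give the soluble supernatant.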

Sequence of UniProt O14981 (O14981 whole entry, looked up): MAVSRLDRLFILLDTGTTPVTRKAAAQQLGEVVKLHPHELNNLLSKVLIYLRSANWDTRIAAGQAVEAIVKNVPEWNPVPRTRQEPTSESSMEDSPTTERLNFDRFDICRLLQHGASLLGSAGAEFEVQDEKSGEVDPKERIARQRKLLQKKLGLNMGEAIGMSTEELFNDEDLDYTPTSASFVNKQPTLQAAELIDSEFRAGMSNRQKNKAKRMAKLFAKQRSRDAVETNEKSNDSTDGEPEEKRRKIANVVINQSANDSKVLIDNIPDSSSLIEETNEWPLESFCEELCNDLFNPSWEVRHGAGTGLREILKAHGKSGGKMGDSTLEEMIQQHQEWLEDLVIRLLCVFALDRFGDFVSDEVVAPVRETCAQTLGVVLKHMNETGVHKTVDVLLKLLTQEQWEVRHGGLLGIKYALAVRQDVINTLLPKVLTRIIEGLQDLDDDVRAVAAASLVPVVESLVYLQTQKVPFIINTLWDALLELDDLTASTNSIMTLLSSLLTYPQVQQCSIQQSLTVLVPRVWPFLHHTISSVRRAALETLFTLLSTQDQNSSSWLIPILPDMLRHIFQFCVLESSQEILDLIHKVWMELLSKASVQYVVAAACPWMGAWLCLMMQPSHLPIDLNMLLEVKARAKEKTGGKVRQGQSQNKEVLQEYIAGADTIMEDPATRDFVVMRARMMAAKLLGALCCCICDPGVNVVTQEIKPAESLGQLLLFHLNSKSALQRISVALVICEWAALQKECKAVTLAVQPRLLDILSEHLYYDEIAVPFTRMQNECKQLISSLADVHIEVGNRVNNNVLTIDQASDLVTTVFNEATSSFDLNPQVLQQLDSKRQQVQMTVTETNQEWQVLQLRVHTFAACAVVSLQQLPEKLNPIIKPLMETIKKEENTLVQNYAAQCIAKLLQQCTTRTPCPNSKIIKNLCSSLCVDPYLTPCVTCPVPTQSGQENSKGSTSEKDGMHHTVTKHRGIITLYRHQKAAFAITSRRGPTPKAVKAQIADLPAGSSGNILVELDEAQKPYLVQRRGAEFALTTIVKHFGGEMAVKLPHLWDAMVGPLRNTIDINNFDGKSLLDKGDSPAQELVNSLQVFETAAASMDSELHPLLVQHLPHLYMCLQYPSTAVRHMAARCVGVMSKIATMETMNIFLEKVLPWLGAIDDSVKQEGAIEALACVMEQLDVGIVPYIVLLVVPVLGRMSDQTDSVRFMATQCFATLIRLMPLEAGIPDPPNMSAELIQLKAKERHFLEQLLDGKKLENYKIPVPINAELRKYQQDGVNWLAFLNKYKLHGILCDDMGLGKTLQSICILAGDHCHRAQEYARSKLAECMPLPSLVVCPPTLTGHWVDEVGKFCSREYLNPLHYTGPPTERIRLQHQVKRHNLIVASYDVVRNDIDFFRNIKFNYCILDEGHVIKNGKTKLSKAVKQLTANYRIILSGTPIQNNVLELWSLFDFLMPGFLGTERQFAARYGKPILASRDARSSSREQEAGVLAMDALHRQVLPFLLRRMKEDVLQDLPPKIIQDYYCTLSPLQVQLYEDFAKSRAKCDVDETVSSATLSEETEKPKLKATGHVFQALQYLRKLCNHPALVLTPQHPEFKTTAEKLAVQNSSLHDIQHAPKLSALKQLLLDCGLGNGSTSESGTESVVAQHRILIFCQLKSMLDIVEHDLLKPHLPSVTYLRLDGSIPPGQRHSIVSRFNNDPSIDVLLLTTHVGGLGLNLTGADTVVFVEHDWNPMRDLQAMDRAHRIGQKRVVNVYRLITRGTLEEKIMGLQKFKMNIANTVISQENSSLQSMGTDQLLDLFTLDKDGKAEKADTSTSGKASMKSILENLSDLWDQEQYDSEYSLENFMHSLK
Sequence of UniProt Q16186 (Q16186 whole entry, looked up): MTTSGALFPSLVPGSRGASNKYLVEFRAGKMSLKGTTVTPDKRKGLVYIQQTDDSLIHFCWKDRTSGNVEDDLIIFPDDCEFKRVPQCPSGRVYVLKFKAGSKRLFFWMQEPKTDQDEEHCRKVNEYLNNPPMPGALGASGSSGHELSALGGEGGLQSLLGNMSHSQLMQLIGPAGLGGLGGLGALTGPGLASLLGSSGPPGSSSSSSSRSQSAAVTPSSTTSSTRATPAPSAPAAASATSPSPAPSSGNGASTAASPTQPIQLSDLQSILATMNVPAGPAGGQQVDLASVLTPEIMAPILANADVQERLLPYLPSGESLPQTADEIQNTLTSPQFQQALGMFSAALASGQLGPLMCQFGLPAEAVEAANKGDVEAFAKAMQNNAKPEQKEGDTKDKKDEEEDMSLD
Sequence of UniProt Q9BX63 (Q9BX63 whole entry, looked up): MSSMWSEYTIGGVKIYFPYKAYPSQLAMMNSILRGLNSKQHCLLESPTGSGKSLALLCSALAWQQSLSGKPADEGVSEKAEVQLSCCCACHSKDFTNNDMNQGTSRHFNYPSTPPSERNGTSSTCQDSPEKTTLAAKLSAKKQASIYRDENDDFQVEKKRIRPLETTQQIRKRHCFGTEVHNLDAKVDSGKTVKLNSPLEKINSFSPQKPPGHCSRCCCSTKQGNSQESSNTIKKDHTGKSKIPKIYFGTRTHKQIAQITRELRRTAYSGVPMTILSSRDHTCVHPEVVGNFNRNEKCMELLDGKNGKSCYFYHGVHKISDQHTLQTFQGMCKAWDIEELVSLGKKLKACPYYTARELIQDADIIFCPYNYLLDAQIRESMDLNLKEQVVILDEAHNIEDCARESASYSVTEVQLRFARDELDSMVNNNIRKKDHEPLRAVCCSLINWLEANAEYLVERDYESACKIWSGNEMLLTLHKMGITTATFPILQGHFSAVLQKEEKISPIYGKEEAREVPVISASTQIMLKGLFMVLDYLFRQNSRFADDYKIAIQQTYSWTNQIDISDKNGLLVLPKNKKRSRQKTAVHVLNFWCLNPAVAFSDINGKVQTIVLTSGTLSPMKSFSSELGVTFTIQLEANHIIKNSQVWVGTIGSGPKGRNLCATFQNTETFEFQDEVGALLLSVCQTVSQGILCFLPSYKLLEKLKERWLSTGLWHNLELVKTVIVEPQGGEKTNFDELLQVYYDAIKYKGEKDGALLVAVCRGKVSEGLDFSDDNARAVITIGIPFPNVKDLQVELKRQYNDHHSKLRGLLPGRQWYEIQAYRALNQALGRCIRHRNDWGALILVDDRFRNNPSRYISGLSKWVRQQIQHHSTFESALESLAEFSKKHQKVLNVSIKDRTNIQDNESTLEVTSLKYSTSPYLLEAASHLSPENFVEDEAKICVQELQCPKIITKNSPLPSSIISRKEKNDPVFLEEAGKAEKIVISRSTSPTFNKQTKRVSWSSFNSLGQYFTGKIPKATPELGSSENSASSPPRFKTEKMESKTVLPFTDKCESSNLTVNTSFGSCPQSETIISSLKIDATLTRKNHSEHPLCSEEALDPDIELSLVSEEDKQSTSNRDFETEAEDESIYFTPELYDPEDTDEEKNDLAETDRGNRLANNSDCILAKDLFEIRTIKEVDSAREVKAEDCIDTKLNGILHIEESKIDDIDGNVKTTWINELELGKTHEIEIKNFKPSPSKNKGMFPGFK
Sequence of UniProt Q8NFV4 (Q8NFV4 whole entry, looked up): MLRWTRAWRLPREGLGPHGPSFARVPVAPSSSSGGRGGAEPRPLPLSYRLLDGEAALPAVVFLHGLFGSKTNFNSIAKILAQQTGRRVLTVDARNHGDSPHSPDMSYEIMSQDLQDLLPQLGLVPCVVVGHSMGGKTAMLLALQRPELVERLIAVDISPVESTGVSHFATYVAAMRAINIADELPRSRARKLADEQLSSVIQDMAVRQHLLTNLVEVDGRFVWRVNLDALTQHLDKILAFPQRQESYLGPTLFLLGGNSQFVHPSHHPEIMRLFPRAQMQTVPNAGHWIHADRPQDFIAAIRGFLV
Sequence of UniProt P24666 (P24666 whole entry, looked up): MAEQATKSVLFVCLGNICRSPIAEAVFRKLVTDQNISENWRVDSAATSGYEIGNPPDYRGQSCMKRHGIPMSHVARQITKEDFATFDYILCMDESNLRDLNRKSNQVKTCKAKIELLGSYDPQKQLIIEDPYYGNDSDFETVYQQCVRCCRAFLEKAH
Sequence of UniProt O95870 (O95870 whole entry, looked up): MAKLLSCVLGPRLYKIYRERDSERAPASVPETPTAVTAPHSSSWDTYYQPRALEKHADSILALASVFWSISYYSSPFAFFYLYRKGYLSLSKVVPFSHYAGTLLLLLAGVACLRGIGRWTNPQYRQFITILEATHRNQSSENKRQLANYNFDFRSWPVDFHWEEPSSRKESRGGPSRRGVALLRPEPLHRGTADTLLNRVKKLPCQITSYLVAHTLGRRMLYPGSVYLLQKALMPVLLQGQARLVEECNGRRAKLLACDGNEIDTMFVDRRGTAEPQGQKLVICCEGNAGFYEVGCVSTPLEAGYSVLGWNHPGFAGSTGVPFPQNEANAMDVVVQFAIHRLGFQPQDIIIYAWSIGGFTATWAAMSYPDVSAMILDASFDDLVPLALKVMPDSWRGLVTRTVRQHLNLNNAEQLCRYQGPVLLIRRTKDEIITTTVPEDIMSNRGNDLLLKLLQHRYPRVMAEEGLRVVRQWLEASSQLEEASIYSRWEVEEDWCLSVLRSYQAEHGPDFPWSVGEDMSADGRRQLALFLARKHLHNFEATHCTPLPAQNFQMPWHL
Sequence of UniProt Q8N6S5 (Q8N6S5 whole entry, looked up): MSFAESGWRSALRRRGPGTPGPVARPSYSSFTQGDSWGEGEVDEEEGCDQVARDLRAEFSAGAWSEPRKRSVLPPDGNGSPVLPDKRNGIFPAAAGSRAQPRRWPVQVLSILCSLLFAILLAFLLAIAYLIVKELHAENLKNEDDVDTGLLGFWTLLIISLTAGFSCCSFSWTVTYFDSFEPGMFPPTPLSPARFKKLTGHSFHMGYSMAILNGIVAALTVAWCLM
Sequence of UniProt Q99943 (Q99943 whole entry, looked up): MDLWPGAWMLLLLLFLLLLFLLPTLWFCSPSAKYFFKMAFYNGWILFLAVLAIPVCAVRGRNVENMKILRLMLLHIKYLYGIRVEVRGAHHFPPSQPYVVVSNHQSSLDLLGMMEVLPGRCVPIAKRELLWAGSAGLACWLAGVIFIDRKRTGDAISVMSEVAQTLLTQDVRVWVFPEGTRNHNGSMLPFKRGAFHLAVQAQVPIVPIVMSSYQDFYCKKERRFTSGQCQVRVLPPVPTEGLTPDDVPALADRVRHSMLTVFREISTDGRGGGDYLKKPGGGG

log2 fold change, inactive:
ALDH18A1 (UniProt P54886) -0.246
AARSD1 (UniProt Q9BTE6) -0.371
AGPAT3 isoform 3 (UniProt Q9NRZ7) -0.017
ACP1 isoform 2 (UniProt P24666) 0.052
ABHD16A (UniProt O95870) 0.002
ABHD11 (UniProt Q8NFV4) 0.006
ARL1 (UniProt P40616) -0.139
AP2A1 (UniProt O95782) 0.017
ALDH9A1 (UniProt P49189) 0.066
BYSL (UniProt Q13895) -0.065
AUP1 (UniProt Q9Y679) -0.025
AKAP8 (UniProt O43823) -0.018
AIFM2 (UniProt Q9BRQ8) 0.01
ATL2 (UniProt Q8NHH9) 0.016
BECN1 (UniProt Q14457) 0.011
BRD8 isoform 2 (UniProt Q9H0E9) 0.045
ATXN3 isoform 1 (UniProt P54252) 0.058
ALKBH4 (UniProt Q9NXW9) -0.029
AP2M1 (UniProt C9JTK4) 0.047
ARL6IP6 (UniProt Q8N6S5) -0.091
ATG9A (UniProt Q7Z3C6) -0.025
ATAD1 (UniProt Q8NBU5) 0.022
BRIP1 (UniProt Q9BX63) -0.055
ACSL4 (UniProt O60488) 0.009
ADRM1 (UniProt Q16186) -0.079
BOP1 (UniProt Q14137) -0.063
ATRN (UniProt O75882) 0.02
AGPAT1 (UniProt Q99943) -0.037
BTAF1 (UniProt O14981) -0.005
ACSF3 (UniProt Q4G176) -0.059
ATP6V1C1 (UniProt P21283) -0.02
ANXA5 (UniProt P08758) 0.016
APOB (UniProt P04114) 0.04
ATIC (UniProt P31939) 0.045
ALDH2 (UniProt P05091) -0.025
BST2 (UniProt Q10589) -0.009
ADPRHL2 (UniProt Q9NX46) 0.024
ATG4B isoform 2 (UniProt Q9Y4P1) 0.11
